According to the supplement of paper PMC10515830:
Where a name gives a salt, the structure may show the parent alone.

tested on: Danio rerio larvae (5 dpf); assay: difference in habituation to acoustic stimuli vs DMSO (percentage points); higher = more habituation than DMSO; details: 10 µM; exposure time 6 h
Summary of the method: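 Library compounds were tested at 10 µM final in 100 µL egg water on wild-type 5 dpf zebrafish larvae in 96-well plates for 6 h, with 48 larvae per compound. After 3 h, plates at 28.5 ℃ were imaged every 6 s during a 3-h run of moving lines and 100 ms, 400Hz tones. Behaviours were quantified by Z-LaP Tracker and reported as the compound mean less the vehicle control mean, in percentage points.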

Row | SMILES | difference in habituation to acoustic stimuli
1 | N=C(N)c1ccc(OCCCCCOc2ccc(C(=N)N)cc2)cc1 [Pentamidine] | 0.725
2 | CC[C@@H]1C(=O)OC[C@@H]1Cc1cncn1C [(+)-Pilocarpine (hydrochloride)] | 5.07
3 | Clc1ccc2nsnc2c1NC1=NCCN1 [Tizanidine (hydrochloride)] | 1.04
4 | C=CC[C@@H]1/C=C(\C)C[C@H](C)C[C@H](OC)[C@H]2O[C@@](O)(C(=O)C(=O)N3CCCC[C@H]3C(=O)O[C@H](/C(C)=C/[C@@H]3CC[C@@H](O)[C@H](OC)C3)[C@H](C)[C@@H](O)CC1=O)[C@H](C)C[C@@H]2OC | -10.2
5 | CC(C[N+](C)(C)C)OC(N)=O (centres undefined) [Bethanechol (chloride)] | 0.388
6 | Nc1ccn([C@@H]2O[C@H](CO)[C@@H](O)C2(F)F)c(=O)n1 [Gemcitabine] | -1.87
7 | C#CCN[C@@H]1CCc2ccccc21 [Rasagiline] | 4.46
8 | COCC(=O)Nc1c(I)c(C(=O)NCC(O)CO)c(I)c(C(=O)N(C)CC(O)CO)c1I (centres undefined) [Iopromide] | 1.33
9 | C[C@@H]1C[C@H]2[C@@H]3CCC4=CC(=O)C=C[C@]4(C)[C@@]3(Cl)[C@@H](O)C[C@]2(C)[C@@]1(OC(=O)c1ccco1)C(=O)CCl [Mometasone Furoate] | 0.89
10 | CC(=O)Oc1ccccc1C(=O)Nc1ncc([N+](=O)[O-])s1 [Nitazoxanide] | -12.4
11 | NC(=O)N[C@@H](CCC(=O)O)C(=O)O [N-Carbamyl-L-Glutamic Acid] | 3.65
12 | COc1ccccc1OCCNCC(O)COc1cccc2[nH]c3ccccc3c12 (centres undefined) [Carvedilol] | 0.913
13 | COc1cc(C(=O)NS(=O)(=O)c2ccccc2C)ccc1Cc1cn(C)c2ccc(NC(=O)OC3CCCC3)cc12 [Zafirlukast] | 4.84
14 | COc1cccc2c1C(=O)c1c(O)c3c(c(O)c1C2=O)C[C@@](O)(C(C)=O)C[C@@H]3O[C@H]1C[C@H](N)[C@H](O)[C@H](C)O1 [Daunorubicin (hydrochloride)] | 5.5
15 | CCc1ccc(CCOc2ccc(CC3SC(=O)NC3=O)cc2)nc1 (centres undefined) [Pioglitazone (hydrochloride)] | 6.03
16 | CO[C@H]1C[C@@H]2CC[C@@H](C)[C@@](O)(O2)C(=O)C(=O)N2CCCC[C@H]2C(=O)O[C@H]([C@H](C)C[C@@H]2CC[C@@H](O)[C@H](OC)C2)CC(=O)[C@H](C)/C=C(\C)[C@@H](O)[C@@H](OC)C(=O)[C@H](C)C[C@H](C)/C=C/C=C/C=C/1C [Rapamycin] | -0.387
17 | C#Cc1cccc(Nc2ncnc3cc(OCCOC)c(OCCOC)cc23)c1 [Erlotinib] | -0.321
18 | COc1cc2c(cc1OC)[C@@H](Cc1cc(OC)c(OC)c(OC)c1)[N+](C)(CCCOC(=O)CC/C=C/CCC(=O)OCCC[N+]1(C)CCc3cc(OC)c(OC)cc3[C@H]1Cc1cc(OC)c(OC)c(OC)c1)CC2 (some centres undefined) [Mivacurium (chloride)] | 4.16
19 | CCOC(=O)[C@H](CCc1ccccc1)N[C@@H](C)C(=O)N1CCC[C@H]1C(=O)O [Enalapril (maleate)] | -3.38
20 | CCCCC[C@H](O)/C=C/[C@H]1[C@H](O)CC(=O)[C@@H]1C/C=C\CCCC(=O)O [Prostaglandin E2] | 4.14

Row | SMILES | difference in habituation to acoustic stimuli
21 | C#C[C@]1(O)CC[C@H]2[C@@H]3CCC4=Cc5oncc5C[C@]4(C)[C@H]3CC[C@@]21C [Danazol] | -10.4
22 | CN(C)CCC[C@@]1(c2ccc(F)cc2)OCc2cc(C#N)ccc21 [Escitalopram] | 1.61
23 | Cc1cccc(Nc2ccccc2C(=O)O)c1C [Mefenamic Acid] | -12.8
24 | NCC[C@H](O)C(=O)N[C@@H]1C[C@H](N)[C@@H](O[C@H]2O[C@H](CN)[C@@H](O)[C@H](O)[C@H]2O)[C@H](O)[C@H]1O[C@H]1O[C@H](CO)[C@@H](O)[C@H](N)[C@H]1O [Amikacin] | 2.17
25 | COc1cc(Nc2c(C#N)cnc3cc(OCCCN4CCN(C)CC4)c(OC)cc23)c(Cl)cc1Cl [Bosutinib] | -5.15
26 | CC/C=C\C/C=C\C/C=C\C/C=C\C/C=C\CCCC(=O)OCC [Eicosapentaenoic Acid ethyl ester] | 3.98
27 | Oc1ncnc2[nH]ncc12 [Allopurinol] | 0.54
28 | CC(=O)CC(c1ccccc1)c1c(O)c2ccccc2oc1=O (racemic) [(±)-Warfarin] | -3.9
29 | CC(=O)Nc1nnc(S(N)(=O)=O)s1 [Acetazolamide] | 6.2
30 | Nc1nc2c(ncn2COC(CO)CO)c(=O)[nH]1 [Ganciclovir] | 2.18
31 | NS(=O)(=O)c1cc2c(cc1Cl)NCNS2(=O)=O [Hydrochlorothiazide] | 1.66
32 | CC(C)CN(C[C@@H](O)[C@H](Cc1ccccc1)NC(=O)O[C@H]1CCOC1)S(=O)(=O)c1ccc(N)cc1 [Amprenavir] | 0.569
33 | Cc1ccc([C@@H]2O[C@H](CO)[C@@H](O)[C@H](O)[C@H]2O)cc1Cc1ccc(-c2ccc(F)cc2)s1 [Canagliflozin] | 3.27
34 | CC(C)(C)NC(=O)[C@H]1CC[C@H]2[C@@H]3CC[C@H]4NC(=O)C=C[C@]4(C)[C@H]3CC[C@]12C [Finasteride] | -0.24
35 | CCCc1nc2c(C)cc(-c3nc4ccccc4n3C)cc2n1Cc1ccc(-c2ccccc2C(=O)O)cc1 [Telmisartan] | -3.85
36 | CC(C)(C)NC[C@H](O)COc1nsnc1N1CCOCC1 [Timolol (maleate)] | -0.906
37 | O=c1[nH]cc(F)c(=O)[nH]1 [5-Fluorouracil] | 0.939
38 | CC1=NN(c2ccccc2)C(=O)C1 | -1.34
39 | N#C[C@@H]1C[C@@H]2C[C@@H]2N1C(=O)[C@@H](N)C12CC3CC(CC(O)(C3)C1)C2 [Saxagliptin (hydrochloride)] | 5.75
